Shown are actives, neighbours in structure and some others; about 2.4% of the full set was active somewhere.
POLH inh: qHTS for Inhibitors of Polymerase Eta; recombinant Pol eta, fluorescent DNA replication assay; 390,000 tested, 1.2% active; AID 588591, 2011; DNA polymerase eta (Homo sapiens), Q9Y253; Potency, µM (doses to about 114 µM), for inactives: at the highest dose activity change, negative = inhibition, most hits filed as inhibitors; also: % is scaled to controls: 0 for no effect and ±100 for the full control effect
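Pol eta (10 nM) was preincubated with compounds for 15 min at room temperature, after which fluorescent replication substrate (50 nM final) was added to start the reaction. Fluorescence was read kinetically at 0 and 10 min.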
Pol iota inh: qHTS for Inhibitors of Polymerase Iota. Potency, µM (doses to about 115 µM), inactives show at the top dose activity, negative = inhibition, most hits filed as inhibitors. 390,000 tested, 1% active. Pol iota fluorescent replication assay, 10 min
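Fluorescent replication assay read twice, at 0 min and 10 min after adding 50 nM (final) substrate. Enzyme (10 nM) and compounds were first incubated 15 min at room temperature; enzyme-free buffer wells were negative controls.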
POLB inh: qHTS Assay for Inhibitors of DNA Polymerase Beta; P06746; Pol beta primer extension/strand displacement, fluorescence kinetic; Potency, µM (titrated, usually from 114 µM), without a hit: at the highest dose activity change, negative = inhibition, hits mostly inhibitors; 340,000 tested, 1.3% active; AID 485314, 2010; also: % is scaled to controls: 0 for no effect and ±100 for the full control effect
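10 nM enzyme + cpd, 15 min RT; start with substrate 50 nM final; read 0 min and after 10 min RT. Corrected, normalized data; 4-parameter Hill curve fit.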
Pol kappa inh: qHTS for Inhibitors of Polymerase Kappa; DNA polymerase kappa (Homo sapiens), Q9UBT6; purified Pol kappa, fluorescent DNA synthesis assay, 10 min; Potency, µM (doses to about 107 µM), for the others: at the top dose activity, negative = inhibition, actives largely listed as inhibitors; 400,000 tested, 0.53% active; AID 588579, 2011; also: % is scaled to controls: 0 for no effect and ±100 for the full control effect
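Activity was followed as the change in fluorescence between reads at 0 and 10 min after starting the reaction with 50 nM substrate. Beforehand, 10 nM polymerase had been preincubated with compound for 15 min at room temperature.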
TDP1 inh: qHTS Assay for Inhibitors of Tyrosyl-DNA Phosphodiesterase (TDP1) | Tyrosyl-DNA phosphodiesterase 1 (Homo sapiens), Q9NUW8 | recombinant TDP1, AlphaScreen DNA substrate cleavage | Potency, µM (titrated, usually from 130 µM), for the others: at the top dose activity change, negative = inhibition, actives largely listed as inhibitors | 350,000 tested, 0.28% active; also: % is scaled to controls: 0 for no effect and ±100 for the full control effect; nearly all actives have a fitted effect of over 40% in size
Target sequence (Q9NUW8 whole entry, looked up): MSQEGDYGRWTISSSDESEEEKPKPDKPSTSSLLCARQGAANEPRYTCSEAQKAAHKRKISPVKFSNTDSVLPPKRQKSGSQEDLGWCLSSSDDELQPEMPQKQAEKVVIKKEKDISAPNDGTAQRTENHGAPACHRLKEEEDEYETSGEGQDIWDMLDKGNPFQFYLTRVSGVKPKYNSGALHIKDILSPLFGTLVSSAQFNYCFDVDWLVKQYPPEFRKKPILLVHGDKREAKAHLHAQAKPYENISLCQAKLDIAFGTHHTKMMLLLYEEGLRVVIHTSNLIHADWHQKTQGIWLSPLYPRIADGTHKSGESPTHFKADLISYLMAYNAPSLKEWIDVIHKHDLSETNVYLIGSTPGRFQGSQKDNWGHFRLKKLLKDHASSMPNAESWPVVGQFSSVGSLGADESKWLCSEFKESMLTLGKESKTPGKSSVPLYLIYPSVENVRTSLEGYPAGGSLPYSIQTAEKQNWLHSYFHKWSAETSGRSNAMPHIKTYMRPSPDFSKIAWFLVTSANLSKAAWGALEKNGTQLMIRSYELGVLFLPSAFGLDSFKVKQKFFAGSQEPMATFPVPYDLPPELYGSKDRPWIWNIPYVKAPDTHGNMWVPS
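Recombinant E. coli-expressed Tdp1 (1 nM) preincubated with compound 15 min at RT, then 5'-biotin/3'-phosphotyrosine-FITC DNA substrate (15 nM) added for 5 min. AlphaScreen beads (10 ug/ml) added, 10 min RT; tyrosine-FITC cleavage read as signal loss.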
Starred values were filed as active, the others as inactive; ? = inconclusive; · = no result given; [ ] = another dose, or the depositor's remark. Calls follow the shape of the dose curve; as a rule, active = well fitted curve in the direction sought with a large enough effect; inconclusive = small, poorly fitted or top-dose-only effect, or another doubt; inactive = no such curve, though single readings can be large; an effect the other way counts as inactive or inconclusive. Potency is read from the fitted curve at half-maximal effect.

SMILES | POLH inh | Pol iota inh | POLB inh | Pol kappa inh | TDP1 inh
NC(=O)CSC1=N/C(=C\c2ccco2)C(=O)N1c1ccc(OC(F)F)cc1 | 31.6% | 35.5µM* | -22.9% | ? | -2.5%
CN(C)CCNC(=O)c1cccc2nc3c(ccc4ccccc43)nc12 | ? | 79.4µM* | · | ? | ·
Cc1cccc(C)c1NC(=O)C1CCCN(S(=O)(=O)c2c(C)noc2/C=C/N(C)C)C1 (centres undefined) | -10.6% | 23.9% | -0.4% | -9.1% | 6.4%
NC(=S)n1[nH]c(-c2ccc([N+](=O)[O-])cc2)c(N=Nc2ccc(O)cc2)c1=O | ? | ? | 5.8% | ? | 5.3%
O=C(Nc1cccc(Cl)c1)Nc1nnc(-c2ccncc2)s1 | ? | ? | 39.8µM* | -9.6% | 8.2%
Nc1nc(SCC(=O)Nc2ccc(C(F)(F)F)cc2)[nH]c(=O)c1NC(=O)c1ccc(F)c(F)c1 | -6.5% | 21.8% | -1.4% | -8.2% | 3.0%
[O]=[Bi][O][Bi]=[O] | · | · | · | -12.2%[60.1 µM] | 4.3%
O=C1/C(=C\c2cc(Br)cc(Br)c2O)SC(=S)N1Cc1ccccc1 | 79.4µM* | 3.16µM* | 35.5µM* | -26.1% | ·
CCc1nc(SC)ncc1C(=O)N1CCN(c2cc(C)ccc2C)CC1 | -15.6% | -9.9% | 7.5% | -19.6% | 3.7%
Clc1ccc(C(c2nnnn2C2CCCC2)N2CCN(Cc3ccncc3)CC2)cc1 (centres undefined) | -9.8% | -1.7% | 18.0% | -12.5% | -2.9%
CCCCNC(=O)c1cc2c(=O)n3cccc(C)c3nc2s1 | -1.6% | 24.8% | 19.5% | -2.1% | -7.3%
CCOc1ccccc1NC(=O)CSc1ccc(-c2ccco2)nn1 | ? | 56.2µM* | ? | -23.3% | 5.8%
CC(C(=O)O)C1CCC2C3CC=C4CC(O)CC[C@@]4(C)C3CC[C@]12C (some centres undefined) | · | · | · | -5.1%[60.1 µM] | 6.3%
CCOC(=O)c1sc2nc3c(SCC(=O)O)cc(C(=O)c4ccccc4O)cn3c(=O)c2c1C | ? | ? | 3.16µM* | -24.1% | 2.7%
CN(C)/C=C/c1[nH]c(=O)[nH]c(=O)c1[N+](=O)[O-] | -10.5% | 27.7% | 20.3% | 0.7% | ·
Nc1cccc(C(=O)OCC(=O)Nc2cccc3c2C(=O)c2ccccc2C3=O)c1 | ? | -4.7% | 18.0% | -11.7% | 1.1%
O=C(N/N=C/c1ccccn1)c1cc(-c2ccc(Cl)s2)[nH]n1 | -10.9% | 27.0% | 35.5µM* | -6.9% | 0.5%[0.0935 µM]
O=C(Nc1cc(C(F)(F)F)ccc1Cl)C1CCN(c2nnc(-n3cccc3)s2)CC1 | ? | ? | 3.98µM* | -33.3% | 1.0%[56.1 µM]
Cc1ccc(C)c(NC(=O)CN(CCc2ccccc2)S(=O)(=O)c2ccccc2)c1 | -11.1% | 79.4µM* | 18.5% | -15.6% | 1.9%[2.28 µM]
CCOC(=O)NC1(Nc2cccc(Cl)c2)Oc2ccccc2O1 | -11.2% | 25.1µM* | 4.2% | ? | -5.6%
Cc1ccc2nc(Nc3ccc(F)cc3)c3nncn3c2c1 | -17.2% | 5.8% | 31.6µM* | 3.4% | ·
Nc1c2c(=O)[nH]c(O)cc2nn1-c1ccccc1 | 50.1µM* | 8.91µM* | · | ? | ·
Cc1ccc(C(=O)Nc2cccc(C(F)(F)F)c2)cc1NC(=O)c1ccno1 | -16.0% | -14.2% | -3.3% | -24.6% | 0.0%
COc1ccc(C(=O)Oc2ccc(C(c3c(C)[nH][nH]c3=O)c3c(C)[nH][nH]c3=O)cc2OC)cc1 | -0.8% | ? | -0.2% | -13.7% | 3.3%
COc1ccc(CNC(=O)Cn2ncn3c(cc4ccccc43)c2=O)cc1 | -1.5% | 50.0% | 31.6% | -4.1% | ·
SMILES | POLH inh | Pol iota inh | POLB inh | Pol kappa inh | TDP1 inh
CC(C)(C)c1ccc(OCC(=O)Nc2ccc(C(=O)Nc3ccccc3C(=O)O)cc2)cc1 | 79.4µM* | 9.0% | -13.1% | -27.9% | -9.3%
CCN(CC)C(=O)c1nn(-c2ccc(OC)cc2)c(=O)c2c(N)scc12 | · | · | · | · | -4.2%
O=c1cc(-c2ccccc2)oc2c1ccc1ccccc12 | · | · | · | -11.3%[19.4 µM] | 13.2%[56.1 µM]
COc1ccc2ccccc2c1C(O)c1nccn1C (centres undefined) | -8.8% | 25.1µM* | -14.0% | -26.5% | 4.2%
CN(C)/[N+]([O-])=N/Oc1ccc([N+](=O)[O-])cc1[N+](=O)[O-] | · | ? | · | -21.8% | ·
O=C1C=C(c2ccccc2)OC2(CCCC2)O1 | 9.1% | 12.1% | -2.8% | -11.3% | -3.1%
COc1ccccc1C1CC(=O)Oc2cc3c(cc21)OCO3 (centres undefined) | · | · | · | 14.1µM* | ·
CC1(C)CC(=O)c2cc(-c3nc(-c4ccccc4)cs3)c(=O)[nH]c2C1 | -14.4% | 31.8% | 0.0% | -15.8% | 6.4%
CN(C)C1C(=O)C(C(N)=O)C(=O)C2(O)C(=O)C3C(=O)c4c(O)ccc(Cl)c4C(O)C3CC12 (centres undefined) | · | · | · | 35.5µM* | ·
Cn1cc(/C=C/c2ccc3ccccc3n2)c2ccccc21 | · | 1.7% | · | 2.2% | ·
CCSc1nnc(SCC(=O)Nc2cc(C)on2)s1 | ? | 44.7µM* | · | ? | ?
Cc1ccc(C2=NOC(=O)/C2=C\C=C\c2ccccc2)cc1 | 89.1µM* | ? | ? | -20.9% | 5.8%
Cc1cccn2c(=O)c3cc(C(=O)NCCc4ccccc4)sc3nc12 | ? | ? | 14.1µM* | -23.9% | -16.3%

Screens (PubChem BioAssay)
